{"source": "PubChem BioAssay (NCI)", "note": "This is part of a sample that, as a whole, favours compounds with a hit. Of some 83,000 tested, about 20% had one in any assay.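 Activity criterion: percent growth below 10, measured after cells in 96-well plates were exposed to a single compound concentration for 48 hours.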 The source made the active and inactive calls.", "data": [{"test_system": "SK-MEL-28 melanoma", "assay": "NCI-60 one-dose screen, 48 h (100 = growth as untreated, 0 = no growth, -100 = all killed)", "conditions": "10 µM", "values": [{"smiles": "CC(=O)OCC1CCCO1", "note": "(stereo not drawn)", "growth": "108% (inactive)"}, {"smiles": "N#CCCc1ccc(O)cc1", "growth": "105% (inactive)"}, {"smiles": "Nc1ccc(N=Nc2ccc(S(=O)(=O)O)cc2)c2ccccc12", "growth": "103% (inactive)"}, {"smiles": "O=C1OC(=O)C2C1C1(Cl)C(Cl)=C(Cl)C2(Cl)C2C(=O)OC(=O)C21", "note": "(stereo not drawn)", "growth": "107% (inactive)"}, {"smiles": "CCCCCCCCO", "growth": "112% (inactive)"}, {"smiles": "O=c1[nH]nc(SC2CCCCC2)c(=O)[nH]1", "growth": "94.8% (inactive)"}, {"smiles": "CCCNC(=O)c1ccc(S(N)(=O)=O)cc1", "growth": "97.8% (inactive)"}, {"smiles": "Cc1ccc(CCCC(=O)O)c(C)c1", "growth": "98.1% (inactive)"}, {"smiles": "Oc1ccccc1-c1nnco1", "growth": "101% (inactive)"}, {"smiles": "COc1ccc(C(O)c2ccccc2)cc1", "note": "(stereo not drawn)", "growth": "105% (inactive)"}, {"smiles": "FC(F)(F)c1ccc2c(c1)N(CCCN1CCN(C3CC3)CC1)c1ccccc1S2", "growth": "93.8% (inactive)"}, {"smiles": "CC(=O)NCc1cc(C)c(C)cc1C", "growth": "103% (inactive)"}, {"smiles": "CCC(C)(O)c1ccc(C)cc1", "note": "(stereo not drawn)", "growth": "104% (inactive)"}, {"smiles": "CC(C)(N)COS(=O)(=O)O", "growth": "96.3% (inactive)"}, {"smiles": "Cc1cc(C)cc(NCCC#N)c1", "growth": "108% (inactive)"}, {"smiles": "O=C(O)CSCSCC(=O)O", "growth": "97.8% (inactive)"}, {"smiles": "CCO/C=C1\\SC(=S)N(c2cccc(C)c2)C1=O", "growth": "104% (inactive)"}, {"smiles": "Cc1cc2ccccc2c(O)c1C#N", "growth": "115% (inactive)"}, {"smiles": "O=C(O)/C=C/C(=O)NCc1ccccc1", "growth": "105% (inactive)"}, {"smiles": "Cc1cc2nc(CO)[nH]c2cc1C", "growth": "108% (inactive)"}, {"smiles": "C=CCNc1ccccc1", "growth": "99.9% (inactive)"}, {"smiles": "NC(=O)NC(=O)c1ccc(Cl)cc1", "growth": "119% (inactive)"}, {"smiles": "CCOc1ccc(I)cc1", "growth": "107% (inactive)"}]}]}
